Data reported in PubChem BioAssay (NCATS).
Where “and” joins values, the source holds several entries; their conditions need not be identical. Equal values may be shown once. Records with an inconclusive call do not appear. The source holds several records for some structures; these can differ, active in one and inactive in another. Calls of active or inactive are those of the source. Calls follow the shape of the dose curve; as a rule, active = well fitted curve in the direction sought with a large enough effect; inconclusive = small, poorly fitted or top-dose-only effect, or another doubt; inactive = no such curve, though single readings can be large; an effect the other way counts as inactive or inconclusive.

How the values were obtained:
[1] = Quantitative High-Throughput drug screen in 47 multiple myeloma cell lines against the NCATS MIPE library collection: MOLP8_DSMZ cell viability assay (AID 1918977); also: nearly all actives have a fitted effect of over 45% in size; also: potency is read from the fitted curve at half-maximal effect
Outline: (§1)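 ATP-based CellTiter-Glo luminescence after 48 h drug exposure (37 °C, 5% CO2) of 500 myeloma cells per well. DMSO-only wells set 100% viability, media-only wells 0%; MIPE 4.0 library added by pin tool.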

[2] = Quantitative High-Throughput drug screen in 47 multiple myeloma cell lines against the NCATS MIPE library collection: NCIH929_DSMZ cell viability assay (AID 1918978); also: nearly all actives have a fitted effect of over 35% in size; also: potency is read from the fitted curve at half-maximal effect
Outline: as §1

[3] = Quantitative High-Throughput drug screen in 47 multiple myeloma cell lines against the NCATS MIPE library collection: OCIMY1_PLB cell viability assay (AID 1918979); also: series mostly up to about 46 µM; nearly all actives have a fitted effect of over 35% in size
Outline: as §1

[4] = Quantitative High-Throughput drug screen in 47 multiple myeloma cell lines against the NCATS MIPE library collection: MM1S_ATCC cell viability assay (AID 1918980); also: nearly all actives have a fitted effect of over 45% in size; also: potency is read from the fitted curve at half-maximal effect
Outline: as §1

[5] = Quantitative High-Throughput drug screen in 47 multiple myeloma cell lines against the NCATS MIPE library collection: MM1R_ATCC cell viability assay (AID 1918981); also: nearly all actives have a fitted effect of over 35% in size; also: potency is read from the fitted curve at half-maximal effect
Outline: as §1

[6] = Quantitative High-Throughput drug screen in 47 multiple myeloma cell lines against the NCATS MIPE library collection: LP1_DSMZ cell viability assay (AID 1918982); also: nearly all actives have a fitted effect of over 35% in size; also: potency is read from the fitted curve at half-maximal effect
Outline: as §1

[7] = Quantitative High-Throughput drug screen in 47 multiple myeloma cell lines against the NCATS MIPE library collection: KMS28PE_JCRB cell viability assay (AID 1918983); also: nearly all actives have a fitted effect of over 35% in size; also: potency is read from the fitted curve at half-maximal effect
Outline: as §1

[8] = Quantitative High-Throughput drug screen in 47 multiple myeloma cell lines against the NCATS MIPE library collection: KMS34_JCRB cell viability assay (AID 1918985); also: nearly all actives have a fitted effect of over 40% in size; also: potency is read from the fitted curve at half-maximal effect
Outline: as §1

[9] = Quantitative High-Throughput drug screen in 47 multiple myeloma cell lines against the NCATS MIPE library collection: L363_DSMZ cell viability assay (AID 1918984); also: nearly all actives have a fitted effect of over 40% in size; also: potency is read from the fitted curve at half-maximal effect
Outline: as §1

[10] = Quantitative High-Throughput drug screen in 47 multiple myeloma cell lines against the NCATS MIPE library collection: MMM1_PLB cell viability assay (AID 1918976)
Outline: as §1

Measured: Potency

CC(c1cc2ccccc2s1)N(O)C(N)=O (stereo not drawn)
not listed: [8] | [9] | [10]
inactive: all other assays above

Oc1ccc(C2CNCCc3c2cc(O)c(O)c3Cl)cc1 (stereo not drawn)
active: [2] 16.6 µM | [4] 3.32 µM | [8] 14.8 µM
not listed: [9] | [10]
inactive: all other assays above

NC(=O)c1ccc(-c2nc(-c3ccc4c(c3)OCO4)c(-c3ccccn3)[nH]2)cc1
inactive: [1] | [2] | [3] | [4]
active: [5] 7.43 µM | [8] 2.64 µM

Cc1cnc(NC(=O)C2=C(O)c3ccccc3S(=O)(=O)N2C)s1
not listed: [4] | [9] | [10]
inactive: all other assays above

CCn1cc(C(=O)O)c(=O)c2cc(F)c(N3CCNC(C)C3)c(F)c21 (stereo not drawn)
not listed: [4] | [10]
inactive: all other assays above

CNC(=O)c1ccc(N2C(=S)N(c3ccc(C#N)c(C(F)(F)F)c3)C(=O)C2(C)C)cc1F
active: [4] 18.7 µM
not listed: [10]
inactive: all other assays above

CCN(CC)CCCC(C)Nc1ccnc2cc(Cl)ccc12 (stereo not drawn)
active: [9] 0.935 µM
not listed: [4] | [5] | [10]
inactive: all other assays above

CCCc1nn(C)c2c(=O)[nH]c(-c3cc(S(=O)(=O)N4CCN(C)CC4)ccc3OCC)nc12
inactive: [9]
active: [10] 23.5 µM | [4] 20.9 µM

CCN(c1ccccc1)c1cc(NC)[n+](C)c(C)n1
inactive: [2] | [3] | [6] | [7]
active: [1] 2.09 µM | [5] 16.6 µM | [8] 26.4 µM

Nc1nc2ccc(OC(F)(F)F)cc2s1
active: [10] 23.5 µM | [4] 2.64 µM | [7] 23.5 µM
inactive: [9]

CC(C)(N)C(=O)N[C@H](COCc1ccccc1)C(=O)N1CCC2(CC1)CN(S(C)(=O)=O)c1ccccc12
active: [10] 23.5 µM | [4] 23.5 µM | [5] 18.7 µM | [6] 16.6 µM | [7] 18.7 µM | [8] 14.8 µM

O=C(Nc1nc2ccccc2n1CCN1CCOCC1)c1cccc([N+](=O)[O-])c1
active: [10] 13.2 µM | [4] 9.35 µM | [5] 18.7 µM

Cc1n[nH]c(C)c1Cc1sc2c(c1C(=O)N1C[C@H](O)CO1)c(=O)n(C)c(=O)n2CC(C)C
active: [1] 0.935 µM | [4] 11.8 µM | [7] 16.6 µM
not listed: [6] | [10]
inactive: all other assays above

CCC(C)(C)C(=O)O[C@H]1C[C@@H](C)C=C2C=C[C@H](C)[C@H](CC[C@@H]3C[C@@H](O)CC(=O)O3)[C@H]21
active: [1] 13.2 µM | [2] 13.2 µM | [4] 16.6 µM | [9] 13.2 µM
inactive: [3]

CCCc1nc2c(C)cc(-c3nc4ccccc4n3C)cc2n1Cc1ccc(-c2ccccc2C(=O)O)cc1
active: [4] 26.4 µM
not listed: [9] | [10]
inactive: all other assays above

Cc1oncc1C(=O)Nc1ccc(C(F)(F)F)cc1
inactive: [3]
active: [2] 18.7 µM | [4] 14.8 µM | [6] 10.5 µM

O=C(C1CC1)N1CC[C@@H](Cn2c(-c3ccc(-c4ccc5occc5c4)cc3)nc3cnccc32)C1
inactive: [2] | [3] | [4] | [7]
active: [6] 10.5 µM

O=C(c1cc(Cc2n[nH]c(=O)c3ccccc23)ccc1F)N1CCN(C(=O)C2CC2)CC1
active: [4] 23.5 µM
inactive: [1] | [8]

Cn1cnc([N+](=O)[O-])c1Sc1ncnc2nc[nH]c12
inactive: [1] | [3] | [7]
active: [2] 16.6 µM

OC(CCN1CCCCC1)(c1ccccc1)C1CC2C=CC1C2 (stereo not drawn)
inactive: [1] | [2] | [3] | [6] | [7] | [8]

Cn1cnc2c(F)c(Nc3ccc(Br)cc3Cl)c(C(=O)NOCCO)cc21
active: [2] 0.105 µM | [4] 7.43 µM | [5] 18.7 µM | [7] 9.35 µM | [9] 0.833 µM
inactive: [3]

O=C(O)CCc1ccc(NCc2cccc(Oc3ccccc3)c2)cc1
not listed: [3] | [10]
inactive: all other assays above

Nc1cccc(S(=O)(=O)N2CCCN(S(=O)(=O)c3ccc4c(c3)OCCO4)CC2)c1
inactive: [1] | [2] | [8]
active: [4] 14.8 µM | [5] 11.8 µM | [6] 16.6 µM

Cc1c(C)c2c(c(C)c1O)CCC(C)(COc1ccc(CC3SC(=O)NC3=O)cc1)O2 (stereo not drawn)
inactive: [1] | [3] | [5] | [6] | [7] | [9]

N[C@@H]1CONC1=O
not listed: [1] | [7] | [10]
inactive: all other assays above

NS(=O)(=O)c1cc2c(cc1Cl)NC=NS2(=O)=O
inactive: [1] | [5] | [6] | [7] | [9] | [8]

CC(C=CC1=C(C)CCCC1(C)C)=CC=CC(C)=CC(=O)O
active: [2] 18.7 µM and 6.62 µM | [4] 0.526 µM
inactive: [3] | [6]
inactive and 9.35 µM (active): [7]

Nc1nc2c(ncn2COCCO)c(=O)[nH]1
inactive: [1] | [2] | [6] | [7] | [9] | [8]

O=NN(CCCl)C(=O)NCCCl
inactive: [1] | [2] | [5] | [6] | [9]

COc1ccc(-c2oc3cc(OC)ccc3c2C(=O)c2ccc(C#N)cc2)cc1
active: [4] 10.5 µM | [9] 3.32 µM
inactive: [1] | [3] | [7] | [8]

NC(=O)c1ccc(-c2nc(-c3ccc4c(c3)OCCO4)c(-c3ccccn3)[nH]2)cc1
inactive: [1] | [2] | [3]
active: [9] 20.9 µM

O=c1[nH]cnc2[nH]ncc12
inactive: [1] | [2] | [6] | [7] | [8]
